Reference: the supplement of paper PMC6555819

How the values were obtained:
Test in all cases: PBM binding z-score (relative to random genomic background probes); higher = stronger binding; sequences stand for … in GC…GCGATTGACAGCGTAGAATGAAGG
[1] = test system: FXR:RXRa (NR concentration 270 nM, RXRa partner concentration 90 nM)
Outline: (§1)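 Ligand-free nuclear receptor dimers were applied to custom Agilent 4×180K protein-binding microarrays whose double-stranded probes carried direct-repeat seeds, single-nucleotide variants, half-site ablations and random human genomic background sequences in 34-nt variable regions. Incubation lasted 1 h. Binding z-scores were computed against the random background probes from regression-normalized fluorescence.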

[2] = test system: LXRa homodimer (NR concentration 270 nM)
Outline: as §1

[3] = test system: LXRb homodimer (NR concentration 270 nM)
Outline: as §1

[4] = test system: PPARa:RXRa (NR concentration 270 nM, RXRa partner concentration 90 nM)
Outline: as §1

[5] = test system: PPARg:RXRa (NR concentration 180 nM, RXRa partner concentration 90 nM)
Outline: as §1

[6] = test system: PPARg:RXRa 270nM:90nM, anti-RXR (NR concentration 270 nM, RXRa partner concentration 90 nM)
Outline: as §1

[7] = test system: PPARg:RXRa 30nM:10nM, anti-RXR (NR concentration 30 nM, RXRa partner concentration 10 nM)
Outline: as §1

[8] = test system: PPARg:RXRa 90nM:30nM, anti-RXR (NR concentration 90 nM, RXRa partner concentration 30 nM)
Outline: as §1

[9] = test system: PPARg:RXRa DBDmut IVT, anti-RXR (DBD mutation: RXRa K156A/R161A, NR concentration 270 nM, RXRa partner concentration 90 nM)
Outline: as §1

Row | Sequence | PBM binding z-score [1] | PBM binding z-score [2] | PBM binding z-score [3] | PBM binding z-score [4] | PBM binding z-score [5] | PBM binding z-score [6] | PBM binding z-score [7] | PBM binding z-score [8] | PBM binding z-score [9]
1 | ATCGAAAGGTCCAAGGTGAGTATACCCACCCGAA | 0.219 | -0.213 | 0.175 | 0.771 | 1.01 | 0.802 | 0.219 | 0.627 | -0.563
2 | CGTCAAAGTTCAACTAAGGTTACGTAAAGCACGC | 7.19 | 6.3 | 2.31 | 5.63 | 5.53 | 5.55 | 2.42 | 4.33 | 0.789
3 | TAGCCTAGGTTATGGGCCAGTATACCACGCGAAC | -0.238 | -0.332 | -0.441 | 0.542 | 0.643 | 0.89 | -0.0157 | 0.388 | 0.121
4 | GGAACGAGGGCATTCGAGTTCATAGCATGGCGAT | 3.41 | 6.2 | -0.617 | 2.7 | 1.4 | 1.33 | -0.096 | 0.725 | 2.82
5 | CCTTACGGGTTACTCCAGGTTATAGCATCGGAGT | 2.01 | 5.38 | -0.167 | 1.45 | 0.504 | 0.711 | -0.136 | 0.413 | 0.986
6 | TAGCCTAGGTCATTCAGGGGCCAGCATAGAAAGC | 4.87 | 0.45 | 0.706 | 3.89 | 2.37 | 2.62 | 0.723 | 1.28 | 2.03
7 | GCTAGTTGGTCAGTAAAAGGTGACACACCGGTCG | 0.000592 | -0.18 | -0.568 | 1.54 | 0.834 | 1.59 | -0.104 | 1.02 | 0.643
8 | GTTACAGGGTCAAGGCCAGAGTACGCGTATTGAT | 6.43 | 0.317 | 0.463 |  | 5.4 | 5.66 | 2.09 | 4.49 | 3.09
9 | CCTACTGGTCCAAGGTCATTGATCAGTCAAAGCA | 3.53 | 2.3 | 0.894 | 3.59 | 1.77 | 3.04 | 0.847 | 2.12 | 0.394
10 | CCTTACGGGTCAAGGTTATAGCCCGGGTGGTACG | 5.51 | 0.231 | -0.334 | 4.97 | 4.06 | 4.86 | 1.37 | 3.74 | 1.8
11 | CCTACTGGGCCACTAAAGGTCATTGATTCAGTGA | 3.27 | 8.29 | 1.27 | 4.62 | 4.06 | 4.89 | 2.26 | 4.15 | 5.49
12 | ATCGAAAGGTCGAAGGTGAGCATACCCACCCGAA | 4.19 | 0.288 | 0.758 | 5.01 | 5.08 | 5.08 | 2.36 | 4.36 | 0.147
13 | CGTCCAAGGTCAATGCTAGATCAGTGAAAGCATT | 6.47 | 0.407 | 0.497 |  | 3.65 | 4.19 | 1.52 | 2.91 | 3.16
14 | TCTAGTTGGTCACGGAGGACACACACGACGGGTA | 0.602 | 0.465 | 0.417 | 0.752 | 1.34 | 1.7 | 2.85 | 2.53 | 2.26
15 | TAGCCTAGGTCATGCGGGCCAATATAGTGTCGGC | 4.22 | 0.473 | -0.31 | 3.53 | 2.39 | 2.44 | 0.146 | 1.26 | 1.58
16 | ATCGAAAGGTCTAAGGTGAGTATACCCACCCGAA | 0.614 | -0.103 | -0.0723 | 1.52 | 1.52 | 2.08 | 0.802 | 1.56 | -0.401
17 | CCTACGGGGCCACGAAAGGTCATTGATTCAGTGA | 4.71 | 4.26 | 0.262 | 4.69 | 2.82 | 3.88 | 1.18 | 2.46 | 1.57
18 | AGAATGAGGTTACCAAAGTTCAGGGAAACGCTTG | 3.73 | 7.31 | -0.0133 | 4.6 | 3.65 | 4.08 | 1.65 | 3.24 | 3.96
19 | AATACAGGGTCATCTTAGGCCAGAGTACGCACAG | 7.35 | 2.36 | 1.74 | 6.06 | 6.19 | 5.79 | 2.46 | 4.59 | 2.7
20 | ATCGAAAGGTCGACCAGGTGAGTATACACCGTTT | 4.91 | 0.21 | 0.349 | 4.53 | 3.14 | 3.34 | 1.16 | 2.44 | 0.539
21 | TCGCCTAGGTCATGGGCCAGTATACCACGCGAAC | 4.68 | 0.142 | -0.146 | 4.13 | 3.52 | 3.4 | 1.9 | 2.9 | 1.88
22 | AGAATGAGATTACCAAAGATCAGGGAAACGCTTG | -0.562 | -0.342 | -0.574 | -0.285 | 0.538 | -0.216 | -0.00239 | 0.0878 | -0.34
23 | CCTTACGGGTCACTCCAGGTCATAGCATCGGAGT | 5.36 | 7.03 | 0.548 | 4.91 | 4.38 | 4.54 | 1.86 | 3.2 | 2.73
24 | AATACAGGGTGACTAGGCCAGAGTAGGTACGAAT | 0.201 | 0.00715 | -0.0758 | 1.7 | 2.6 | 2.06 | 0.461 | 1.08 | 2.23
25 | TCTAGTTGGTCACGGAGGTCACAAACGACGGGTA | 2.95 | 2.21 | 0.892 | 3.87 | 3.15 | 3.83 | 3.19 | 3.12 | 2.44
26 | AGTCAAAGTTCATCTAGGTCACGTAAGATATGCT | 7.54 | 7.38 | 2.1 | 5.68 | 7.93 | 7.25 | 4.56 | 6.61 | 3.49
